What was measured:
Assay in all cases: PBM binding z-score (relative to random genomic background probes); higher = stronger binding; sequences stand for … in GC…GCGATTGACAGCGTAGAATGAAGG
[1] = tested on: PPARg:RXRa DBDmut IVT, anti-RXR (DBD mutation: RXRa K156A/R161A, NR concentration 270 nM, RXRa partner concentration 90 nM)
Outline: (§1)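 Custom Agilent 4×180K protein-binding microarrays carried double-stranded probes, each with a 34-nt variable region. These regions held direct-repeat seeds, single-nucleotide variants, half-site ablations and random human genomic background sequences. Ligand-free nuclear receptor dimers were incubated on the arrays for 1 h, antibodies against each partner (one per run) detected binding, and scanned fluorescence was regression-normalized. Binding z-scores take the random background probes as reference.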

[2] = tested on: PPARg:RXRa IVT, anti-PPARg (NR concentration 270 nM, RXRa partner concentration 90 nM)
Outline: as §1

[3] = tested on: PPARg DBDmut:RXRa IVT, anti-PPARg (DBD mutation: PPARg1 K132A/R137A, NR concentration 270 nM, RXRa partner concentration 90 nM)
Outline: as §1

[4] = tested on: PPARg DBDmut IVT, anti-PPARg (DBD mutation: PPARg1 K132A/R137A, NR concentration 270 nM)
Outline: as §1

[5] = tested on: PPARg homodimer (NR concentration 180 nM)
Outline: as §1

[6] = tested on: PXR:RXRa (NR concentration 270 nM, RXRa partner concentration 90 nM)
Outline: as §1

[7] = tested on: PXR homodimer (NR concentration 270 nM)
Outline: as §1

[8] = tested on: RARa:RXR (NR concentration 270 nM, RXRa partner concentration 90 nM)
Outline: as §1

[9] = tested on: RARa homodimer (NR concentration 270 nM)
Outline: as §1

[10] = tested on: RARb:RXRa (NR concentration 270 nM, RXRa partner concentration 90 nM)
Outline: as §1

[11] = tested on: RARb homodimer (NR concentration 270 nM)
Outline: as §1

[12] = tested on: RARg:RXRa (NR concentration 270 nM, RXRa partner concentration 90 nM)
Outline: as §1

[13] = tested on: RARg homodimer (NR concentration 270 nM)
Outline: as §1

[14] = tested on: RXRa DBDmut IVT, anti-RXR (DBD mutation: RXRa K156A/R161A, NR concentration 90 nM)
Outline: as §1

[15] = tested on: RXRa homodimer (NR concentration 180 nM)
Outline: as §1

[16] = tested on: THRa:RXRa (NR concentration 90 nM, RXRa partner concentration 90 nM)
Outline: as §1

[17] = tested on: THRa homodimer (NR concentration 90 nM)
Outline: as §1

[18] = tested on: VDR homodimer (NR concentration 270 nM)
Outline: as §1

Sequence | PBM binding z-score [1] | PBM binding z-score [2] | PBM binding z-score [3] | PBM binding z-score [4] | PBM binding z-score [5] | PBM binding z-score [6] | PBM binding z-score [7] | PBM binding z-score [8] | PBM binding z-score [9] | PBM binding z-score [10] | PBM binding z-score [11] | PBM binding z-score [12] | PBM binding z-score [13] | PBM binding z-score [14] | PBM binding z-score [15] | PBM binding z-score [16] | PBM binding z-score [17] | PBM binding z-score [18]
AGAACGAGTGCACGCTGAGTTGATAGCAGAGTAG | -0.434 | 0.0753 | 0.194 | -0.145 | -0.176 | 0.739 | 0.603 | -0.0592 | -0.662 | 0.298 | -0.576 | 0.354 | 0.356 | 3.07 | 0.384 | -0.0909 | -0.746 | 2.64
CCTACTGCGCCAAAAAGGTCATTGATGCCGATAA | 0.459 | 1.48 | 0.19 | 0.294 | 4.51 | 4.87 | 3.21 | 5.58 | 3.23 | 4.05 | 4.48 | 4.82 | 4.32 | 1.65 | 5.56 | 3.04 | 1.34 | 3.24
TAGCCTAGGTCATTCATGGGCCAGTATAGAAAGC | 1.41 | 2.53 | 0.271 | 0.314 | 1.08 | 1.66 | -0.168 | 2.61 | -0.242 | 3.66 | 2.52 | 4.74 | 4.57 | 1.84 | 3.2 | 2.71 | 0.289 | 0.945
CATACAGGGTCAGCTAGGCGAGAGTAGGGACGGC | 1.21 | 2.05 | 0.279 | 0.468 | 1.41 | 1.83 | 0.199 | 3.05 | 0.266 | 4.04 | 3.12 | 4.39 | 4.53 | 1.72 | 4.02 | 3.05 | 1.01 | 0.943
CGAACGAGGGCATGAGTTGAGAGCAAATGCCGAT | 3.19 | 2.16 | -0.212 | -0.733 | -0.198 | 0.363 | -0.12 | 0.437 | -0.617 | 2.05 | 0.724 | 1.46 | 1.56 | 1.8 | 1.02 | 1.25 | -0.339 | 1.26
CCTAGCAGTCCAATCTGGGTCACTCAAGGCTTGA | 3.55 | 4.58 | -0.524 | -0.84 | 0.738 | 1.04 | -0.0331 | 1.58 | -0.751 | 1.17 | 2.02 | 0.766 | 0.694 | 0.516 | 0.768 | 2.86 | 0.629 | 0.187
ATATGTAGGTTAAGGGTCATTCTGGTTGGTTCGC | 7.57 | 7.51 | 2.31 | 1.76 | 4.67 | 4.85 | 1.04 | 5.63 | 2.03 | 3.56 | 3.64 | 4.65 | 3.2 | 2.17 | 6.03 | 3.23 | 1.75 | 4.43
CTCGAAAGGTCGTGCTCAAGTGAGTATACCAAAC | 0.992 | 1.58 | 1.46 | 0.784 | 1.8 | 3.15 | 0.371 | 3.74 | -0.14 | 3.97 | 2.33 | 4.27 | 3.66 | 2.31 | 4.62 | 2.31 | -0.0165 | 1.15
ATATGTAGGTTATCGGGTCACTCAGTTTGCGCAT | 7.7 | 7.75 | 1.5 | 2.23 | 3.69 | 3.61 | 4.7 | 3.72 | 1.9 | 2.68 | 3.37 | 3.31 | 3.06 | 1.56 | 3.33 | 3.59 | 3.18 | 2.36
CAAACTGGGTCAAGAGGTCAAAGTCCGCTTCCCG | 7.83 | 8.28 | 2.26 | 1.72 | 5.48 | 6.28 | 2.74 | 7.7 | 1.96 | 5.29 | 5.73 | 7.97 | 7.04 | 2.51 | 8.44 | 4.14 | 2.13 | 4.76
GCGACTGGGGCAACGCAGGTTACCATAAGGTTGG | 4.39 | 4.13 | -0.305 | -0.763 | -0.0289 | 0.606 | -0.69 | 0.702 | -1.06 | 1.19 | 1.32 | 0.851 | 0.785 | -0.722 | 0.638 | 2.88 | 0.105 | -0.176
GCTTACGGGTCAAAGGTTAGAGCATGAATAGAAT | 4.34 | 5.74 | 0.587 | 1.17 | 3.25 | 5.59 | 0.235 | 7.74 | 0.552 | 4.37 | 3.1 | 6.33 | 4.54 | 2.02 | 8.91 | 3.6 | -0.338 | 0.946
TCTTGTAGATCAACAGGAAGTTAAGAAAGATCGA | 1.64 | 0.249 | 0.464 | 0.377 | -0.378 | -0.183 | -0.761 | -0.00111 | 0.174 | -0.318 | -0.828 | -0.328 | -0.339 | 0.508 | -0.0187 | -0.307 | -1.05 | -0.551
AGAAGGAGGTTATACGTAGATCAGGGAAGAAAGT | 2.41 | 1.24 | 2.08 | 0.617 | 1.18 | 1 | 1.06 | 0.963 | 1.33 | 1.34 | 1.26 | 1.3 | 1.11 | 0.234 | 1.59 | 1.28 | 0.665 | 0.752
GCTAGCAGGCCAGTTGGGTCACTCAATGACGGGC | 0.163 | 0.353 | -1.62 | -2.01 | -0.447 | -0.0174 | -0.643 | 0.497 | -0.946 | 1.27 | 1.76 | 0.797 | 0.963 | -1.01 | 0.522 | 1.45 | 0.0151 | -0.361
